Laboratory results from PubChem BioAssay AID651822 (The Scripps Research Institute Molecular Screening Center, 2012).
Screen size: about 2,300 compounds; about 970 (42%) were called active. The set was probably picked from earlier hits. Not all results are given here. Values without a mark were called inactive. Rule as the data show it: active = inhibition above about 4.5%; inactive = the rest.

What follows are compounds tested on Methionine sulfoxide reductase A (Bos taurus) (assay: methionine sulfoxide reductase A inhibition – biochemical, absorbance, bovine, HTS, confirmation (AID 651822;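 also: coupled to thioredoxin reductase with NADPH and selenocystamine and DMSO as substrate; 0% = vehicle only and 100% = full effect of reference inhibitor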)). Conditions: purified bovine MsrA, absorbance read-out; at 15.5 µM; stronger effect = higher value.
`CS(=O)(=O)c1ccc2nc(NC(=O)c3ccc(Cl)nc3)sc2c1` showed an inhibition of 4.5%.
With `COc1ccc(/C=N/Nc2cc(N3CCOCC3)nc(C)n2)c(OC)c1` the inhibition was 5.31% (active).
`Cc1ccc(/C=N/NC(=S)NC2CCCCC2)o1` gave an inhibition of 4.23%.
With `Cc1oc2c(c1C(=O)N1CCOCC1)C(=O)c1ccccc1C2=O` the inhibition was 15.3% (active).
With `CC(Nc1ccc([N+](=O)[O-])cc1[N+](=O)[O-])c1ccccc1` (centres undefined) the inhibition was 32.3% (active).
`COc1ccc(/C=N/n2nnnc2N)cc1OC` gave an inhibition of 2.84%.
Work on `CCN(CC)c1ccc(/C=N/NC(=O)CNC(=O)c2cccs2)cc1` yielded an inhibition of 3.57%.
`COc1ccc(OC)c(C2C3=C(N=c4s/c(=C\c5cccc(O)c5)c(=O)n42)c2ccccc2CC3)c1` (centres undefined) gave an inhibition of 3.18%.
`CC(=O)c1ccc(N2CCN(C(=O)c3ccc4nc[nH]c4c3)CC2)cc1` gave an inhibition of 3.02%.
With `COc1ccc(S(=O)(=O)c2c[nH]c(=S)[nH]c2=O)cc1Cl` the inhibition was 2.06%.
Compound `COc1ccc(C2/C(=C(/O)c3ccccc3)C(=O)C(=O)N2C)c(OC)c1` (centres undefined) has an inhibition of 1.16%.
In the case of `O=C(Oc1c(-c2ccco2)oc2ccccc2c1=O)c1cccnc1`, the inhibition is reported as 4.83% (active).
In the case of `CCOc1ccc(/C=C(/C#N)c2nnc(N3CCOCC3)n2-c2ccccc2)cc1OC`, the inhibition is reported as 2.86%.
Compound `CCOc1cc(/C=N/NC(=O)c2ccc(CSc3nncn3C)cc2)ccc1OCC(=O)N1CCOCC1` has an inhibition of 3.67%.
`Cc1ccc(C(=O)N/N=C/c2sc(=O)n(Cc3cccc(C(=O)O)c3)c2Cl)cc1` was tested, and the inhibition was 6.35% (active).
Compound `COc1cccc(C2=CC(=O)C[C@H](c3ccc(F)cc3)C2)c1OC` has an inhibition of 1.12%.
In the case of `COc1cccc(/C(C)=N/Nc2ncc(Cl)cc2Cl)c1`, the inhibition is reported as 5.95% (active).
For `CCOC(OCC)c1ccc(/C=C\c2nccc(N)n2)cc1`, the inhibition was 3.39%.
`O=C(Cc1ccccn1)c1ccc(O)cc1O` was tested, and the inhibition was 2.96%.
In the case of `O=C(O)c1cccc(NC(=S)N/N=C/c2c[nH]c3ccccc23)c1`, the inhibition is reported as 5.97% (active).
For `O=C(N/N=C/c1ccc2c(c1)OCO2)c1ccc(Cn2cc([N+](=O)[O-])cn2)o1`, the inhibition was 4.56% (active).
With `COc1ccccc1C(=O)N/C(=C/c1ccc2c(c1)OCO2)C(=O)Nc1cccc(C(=O)O)c1` the inhibition was 3.23%.
`Oc1ccc(/C=N/Nc2ccc(C(F)(F)F)cn2)cc1O` showed an inhibition of 4.15%.
With `COc1ccccc1-c1n[nH]c2c1[C@H](C)CC[C@H]2C(C)C` the inhibition was 8.12% (active).
With `CCOC(=O)C/C(C)=N\Nc1ccc([N+](=O)[O-])cc1[N+](=O)[O-]` the inhibition was 9.34% (active).
For `O=C(Nc1ccc(C(=O)O)cc1)/C(=C/c1ccc([N+](=O)[O-])cc1)NC(=O)c1ccccc1`, the inhibition was 2.84%.
With `COc1ccc(C(=O)CSc2nc(C)cc(C)n2)cc1[N+](=O)[O-]` the inhibition was 7.55% (active).
`O=C1/C(=C\Nc2ccccc2)CCN1c1ncccn1` was tested, and the inhibition was 6.98% (active).
For `COc1cc2cc(C(=O)N/N=C/c3cccc(OC)c3OC)[nH]c2cc1OC`, the inhibition was 5.26% (active).
With `COc1ccc(-c2ccc(Nc3ccc(S(=O)(=O)N4CCCC4)cc3)nn2)cc1OC` the inhibition was 4.64% (active).
With `O=C(CNC(=O)C1COc2ccccc2O1)N/N=C/c1cc(Br)c(O)c(Br)c1` (centres undefined) the inhibition was 7.08% (active).
In the case of `COc1ccc(/C=N\NC(=O)c2sc(N)nc2C)cc1OC`, the inhibition is reported as 6.13% (active).
With `CCCc1nc(SCC(=O)N2CCCC2)c2c(=O)n(C)c(=O)n(C)c2n1` the inhibition was 4.83% (active).
`Cc1cc(C(=O)N/N=C/c2ccc(N3CCOCC3)cc2)c(C)o1` was tested, and the inhibition was 3.45%.
Work on `S=c1[nH]nc(-c2ccccc2)n1/N=C/c1c[nH]c2ccccc12` yielded an inhibition of 2.93%.
`CC(=O)Nc1ccc(S(=O)(=O)Oc2ccc(/C=N/N=C3/NC(=O)C(CC(=O)O)S3)cc2)cc1` (centres undefined) gave an inhibition of 2.79%.
In the case of `CCc1nnc(NS(=O)(=O)c2ccc(NC(=S)NC(=O)/C=C/c3cccs3)cc2)s1`, the inhibition is reported as 4.14%.
In the case of `CC(C)Oc1c(Br)cc(Br)cc1/C=N/NC(N)=S`, the inhibition is reported as 6.46% (active).
`Cc1ccccc1C(CC(=O)c1cccs1)C(C#N)C#N` (centres undefined) was tested, and the inhibition was 2.52%.
`COc1ccc(CC(=O)c2ccc(O)cc2O)cc1OC` gave an inhibition of 4.03%.
`O=S1(=O)N=C(N(CCO)/N=C/c2ccccc2F)c2ccccc21` gave an inhibition of 2.79%.
With `CCOc1ccc2[nH]c(C(=O)N/N=C/c3cccc(OC)c3OC)cc2c1` the inhibition was 3%.
In the case of `Cc1ccc(CC2(C)C(=O)Nc3ccc(OC(F)(F)F)cc32)cc1` (centres undefined), the inhibition is reported as 8.12% (active).
`COc1ccc(/C=C/C(=O)NC(=S)N2CCCC(C(N)=O)C2)cc1` (centres undefined) was tested, and the inhibition was 6.19% (active).
With `CC(=O)c1sc2nc(SCC(=O)N3CCCCC3)[nH]c(=O)c2c1C` the inhibition was 4.28%.
For `O=C(N/N=C/C=C/c1ccco1)c1cccs1`, the inhibition was 7.55% (active).
In the case of `Cc1ccc(S(=O)(=O)N(C)c2ccc(OCC(=O)OCc3ccc(C#N)cc3)cc2)cc1`, the inhibition is reported as 5.74% (active).
For `Cc1ccc(N2CCN(C3=NC(=O)/C(=C\c4cccs4)S3)CC2)cc1`, the inhibition was 1.26%.
In the case of `COc1ccc(/C=C/C(=O)Nc2cccnc2)cc1OC`, the inhibition is reported as 4.72% (active).
With `Cc1c(C(=O)N2CCCc3ccccc32)oc2ccccc12` the inhibition was 7.55% (active).
For `O=C(Nc1cccc(F)c1)c1coc(=O)c(Br)c1`, the inhibition was 4.61% (active).
`COCCNC(=S)N/N=C/c1c(C)[nH]c2ccccc12` was tested, and the inhibition was 4.03%.
`CCn1cc(/C=C(\NC(=O)c2ccc(C)cc2)C(=O)NCCN2CCOCC2)c2ccccc21` showed an inhibition of 1.62%.
`Cc1cc(C(=O)N/N=C/c2ccc(O)c([N+](=O)[O-])c2)c(C)n1-c1ccc(F)cc1` gave an inhibition of 4.12%.
`Cc1ccc(Cl)cc1-c1ccc(/C=N/n2cnnc2)o1` showed an inhibition of 3.18%.
For `COc1ccc(/C=C2\N=C3CCCN3C2=O)cc1`, the inhibition was 2.42%.
`Cc1ccc(Nc2ccc(C(N)=O)cc2[N+](=O)[O-])cc1` was tested, and the inhibition was 5.43% (active).
With `CCOC(=O)c1c(C(C#N)C#N)cc(C)nc1C` the inhibition was 5.34% (active).
In the case of `CCc1nnc(NC(=O)/C=C/c2ccc(C)o2)s1`, the inhibition is reported as 6.27% (active).
`CC1CCCCN1S(=O)(=O)c1ccc(C(=O)Nc2nnc(-c3cccs3)o2)cc1` (centres undefined) gave an inhibition of 2.45%.
In the case of `CN1CCN(CCC(=O)N/N=C/C=C2\N(C)c3ccccc3C2(C)C)CC1`, the inhibition is reported as 4.4%.
With `COC(=O)/C(C#N)=C/c1occc1C` the inhibition was 4.58% (active).
`CC(=O)Nc1ccc(/C=N/NC(=O)c2cccs2)cc1` gave an inhibition of 3.39%.
For `CNC(=O)/C(=C\C=C\c1ccccc1)NC(=O)c1ccc([N+](=O)[O-])cc1`, the inhibition was 4.89% (active).
In the case of `Cc1ccc(N2C(=O)CN=C2Nc2nc(C)cc(C)n2)cc1`, the inhibition is reported as 4.56% (active).
For `O=Cc1cn(-c2ccccc2)nc1-c1ccccn1`, the inhibition was 5.38% (active).
`Cc1cccc2cc(C#N)c(N3CCCC3)nc12` was tested, and the inhibition was 7.09% (active).
Work on `COc1ccc(C2=NS(=O)(=O)N(C)C(C(=O)N3CCCCC3)=C2)cc1` yielded an inhibition of 3.33%.
With `CN(c1ccccc1)S(=O)(=O)c1ccc2[nH]c(=O)[nH]c2c1` the inhibition was 9.47% (active).
With `O=C(N/N=C/c1ccco1)c1ccc(C(=O)N/N=C/c2ccco2)o1` the inhibition was 10.6% (active).
`O=C(O)c1ccc(N/N=C/c2cn(-c3ccccc3)nc2-c2cccs2)cc1` was tested, and the inhibition was 5.22% (active).
Work on `CCOc1cc(/C=N/NC(=O)c2c(C)nc3ccc(Cl)cn23)ccc1O` yielded an inhibition of 4.5%.
`CSc1ccc(/C=C2\NC(=O)NC2=O)cc1` showed an inhibition of 3.93%.
In the case of `O=C(O)c1ccc(N/N=C/c2ccc3ncccc3c2)cc1`, the inhibition is reported as 7.49% (active).
Compound `Cc1ccc(-c2ccc(/C=C(\C#N)C(N)=S)o2)c([N+](=O)[O-])c1` has an inhibition of 2.76%.
With `Nc1nnnn1CC(=O)N/N=C/c1ccc(-c2cccc(Cl)c2)o1` the inhibition was 3.45%.
With `CCOC(=O)C(C)n1cnc2scc(-c3ccc(C)c(C)c3)c2c1=O` (centres undefined) the inhibition was 5.16% (active).
`Cc1ccc(S(=O)(=O)Nc2nc(C)cc(N/N=C/c3ccc(O)cc3)n2)cc1` was tested, and the inhibition was 4.89% (active).
In the case of `COc1ccc(/C=C(/NC(=O)c2ccco2)C(=O)Nc2ccc(C(C)=O)cc2)cc1`, the inhibition is reported as 5.97% (active).
For `CCN(CC)C(=O)c1sc(NC(=O)c2ccco2)c(C#N)c1C`, the inhibition was 3.8%.
For `Cc1occc1C(=O)N/N=C/c1ccc(-c2cccc([N+](=O)[O-])c2)o1`, the inhibition was 3.63%.
Compound `CCOc1cc(/C=C2\SC(N3CCCCC3)=NC2=O)ccc1O` has an inhibition of 2.79%.
For `C(=N/Nc1cc(N2CCOCC2)nc(N2CCOCC2)n1)/c1ccccc1`, the inhibition was 2.4%.
`C=CCNC(=S)N/N=C/c1ccc(C)s1` was tested, and the inhibition was 5.29% (active).
In the case of `CC(/C=N/NC(=O)c1ccncc1)=C\c1ccco1`, the inhibition is reported as 6.11% (active).
`Cc1n[nH]c(=O)nc1N/N=C/c1cccs1` was tested, and the inhibition was 3.61%.
Compound `Cc1c(C=O)c2ccccn2c1C(=O)c1ccncc1` has an inhibition of 4.31%.
For `Cc1cccc(-n2c(O)c(C=Nc3ccccc3N)c(=O)[nH]c2=O)c1`, the inhibition was 3.07%.
`O=C(CNC(=O)c1cccnc1)N/N=C/c1cc(Br)c(O)c(Br)c1` was tested, and the inhibition was 4.48%.
With `COc1cc(C2C(C(=O)c3sc(C)nc3C)=C(O)C(=O)N2CCN(C)C)cc(OC)c1OC` (centres undefined) the inhibition was 9.08% (active).
`NC(=S)N/N=C/c1ccc([N+](=O)[O-])cc1` was tested, and the inhibition was 4.55% (active).
For `COc1ccc(/C=C2\SC(=O)N(CCC(=O)NC3CCS(=O)(=O)C3)C2=O)cc1` (centres undefined), the inhibition was 5.86% (active).
With `Clc1cccc(-c2nc3nc4ccccc4nc3n2Cc2ccco2)c1` the inhibition was 1.65%.
With `NC(=O)c1ccc(Nc2ccc3c(c2)CCC3)c([N+](=O)[O-])c1` the inhibition was 12% (active).
Compound `CC(=O)c1ccc(N2CCN(CC(=O)Nc3ccccc3N3CCOCC3)CC2)cc1` has an inhibition of 1.04%.
`C/C(=N\Nc1ccc(S(N)(=O)=O)cc1[N+](=O)[O-])c1cccs1` gave an inhibition of 1.79%.
Work on `CC(N=Cc1nc(-c2ccccc2)oc1O)c1ccccc1` (centres undefined) yielded an inhibition of 3.02%.
`CC(=O)N1N=C(c2ccncc2)OC1(Cc1ccccc1)Cc1ccccc1` was tested, and the inhibition was 9.69% (active).
Work on `Cc1cc(C)nc(S/C=C/C(=O)c2ccccc2)n1` yielded an inhibition of 4.29%.
